Here are results for 15 compounds from PubChem BioAssay (Tox21).

A number with no mark means an inactive call. Results filed as inconclusive are left out. Calls of active or inactive are those of the source. Unless noted, the call rests on the fitted dose curve; in most records, active means well fitted curve in the direction sought with a large enough effect in the repeat runs; inconclusive means weak or mixed curves; inactive means no such curve, though single readings can be large; an effect the other way counts as inactive or inconclusive.

The nature of test [1]: qHTS assay to test for compound auto fluorescence at 535 nm (green) in HEK293 cells (AID 720680). Further: on the % scale 0 is the no-effect control and ±100 the full control effect. On the technique in general: qHTS replaces the single test concentration by a dilution series.
Test [2] can be described thus: qHTS assay to test for compound auto fluorescence at 460 nm (blue) in HEK293 cell free culture (AID 720681). Further: on the % scale 0 is the no-effect control and ±100 the full control effect. In a few lines: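 Blue fluorescence (Ex 405/Em 460 nm, triamterene-equivalent) was read immediately after pin transfer of compound or DMSO into medium (DMEM, 10% FBS) without cells.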
Test [3] is described as follows: qHTS assay to test for compound auto fluorescence at 535 nm (green) in HEK293 cell free culture (AID 720682). Further: on the % scale 0 is the no-effect control and ±100 the full control effect. In a few lines:
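Green-label autofluorescence (485 nm excitation, 535 nm emission) measured on compound added to cell-free culture medium (DMEM, 10% FBS). Output is expressed relative to fluorescein.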

Test [4] in a line: qHTS assay to test for compound auto fluorescence at 590 nm (red) in HEK293 cell free culture (AID 720683). Further: on the % scale 0 is the no-effect control and ±100 the full control effect. The method in brief:
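Red-channel autofluorescence of compounds in culture medium (DMEM, 10% FBS), no cells, measured at 540/590 nm. Rose Bengal sodium is the reference fluorophore for equivalence.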

Test [5] is described as follows: qHTS assay to test for compound auto fluorescence at 590 nm (red) in HepG2 cell free culture (AID 720684). Further: on the % scale 0 is the no-effect control and ±100 the full control effect. In a few lines: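 No cells present: MEM + 10% FBS only. Compound pinned in, red label read (540/590 nm). Activity = fluorescence equivalent to Rose Bengal sodium.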
Test [6] is described as follows: qHTS assay to test for compound auto fluorescence at 460 nm (blue) in HepG2 cell free culture (AID 720685). Further: on the % scale 0 is the no-effect control and ±100 the full control effect. In a few lines:
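Cell-free plates of MEM plus 10% FBS received 23 nL compound or DMSO vehicle; blue-channel (405/460 nm) intensity scored against triamterene as reference fluorophore.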

The nature of test [7]: qHTS assay to test for compound auto fluorescence at 535 nm (green) in HepG2 cell free culture (AID 720686). Further: on the % scale 0 is the no-effect control and ±100 the full control effect.
Test [8] in a line: qHTS assay to test for compound auto fluorescence at 460 nm (blue) in HepG2 cells (AID 720687). Further: on the % scale 0 is the no-effect control and ±100 the full control effect. In a few lines: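 Blue-channel autofluorescence (Ex/Em 405/460 nm, triamterene-equivalent) was measured after 1 hr compound exposure at 37 C, 5% CO2. Cells were HepG2, plated overnight at 37 C in MEM plus 10% FBS.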
Test [9] in a line: qHTS assay to identify small molecule antagonists of the glucocorticoid receptor (GR) signaling pathway - cell viability counter screen (AID 720693). Further: nearly all actives have a fitted effect of over 55% in size. Further: potency means the concentration at half of the fitted maximal effect.
Test [10] can be described thus: qHTS assay for identifying genotoxic compounds that show differential cytotoxicity against isogenic chicken DT40 cell lines with known DNA damage response pathways - wild type cell line (AID 743012). Further: nearly all actives have a fitted effect of over 60% in size. Further: potency means the concentration at half of the fitted maximal effect. In a few lines: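 Viability by ATP luminescence (CellTiter-Glo, 30 min RT) after 40 h compound treatment at 37 C/5% CO2, using 300 parental DNA repair-proficient DT40 cells per well.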

Test [11] is described as follows: qHTS assay for identifying genotoxic compounds that show differential cytotoxicity against isogenic chicken DT40 cell lines with known DNA damage response pathways - Rev3 mutant cell line (AID 743014). Further: nearly all actives have a fitted effect of over 55% in size. Further: potency means the concentration at half of the fitted maximal effect.
Test [12] can be described thus: qHTS assay for identifying genotoxic compounds that show differential cytotoxicity against isogenic chicken DT40 cell lines with known DNA damage response pathways - Rad54/Ku70 mutant cell line (AID 743015). Further: nearly all actives have a fitted effect of over 60% in size. Further: potency means the concentration at half of the fitted maximal effect.
Test [13] is described as follows: qHTS assay to identify small molecule antagonists of the androgen receptor (AR) signaling pathway - cell viability counter screen (AID 743033; further: nearly all actives have a fitted effect of over 45% in size; further: potency means the concentration at half of the fitted maximal effect).
Test [14] deals with Androgen receptor (Homo sapiens) (UniProt P10275). Put plainly: qHTS assay to identify small molecule antagonists of the androgen receptor (AR) signaling pathway (AID 743035; active means well fitted inhibition curve with a large enough effect in the signal ratio in the repeat runs, not every such curve was filed as active; the % refers to the signal ratio; further: potency means the concentration at half of the fitted maximal effect). In a few lines: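 Antagonist mode: AR-bla HEK293 cells co-treated with test compounds and agonist R1881 for 16 h at 37C, 5% CO2. Beta-lactamase activity read as FRET fluorescence after 2 h room-temperature substrate loading.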

For test [15] the target is unchanged. In words: qHTS assay to identify small molecule agonists of the androgen receptor (AR) signaling pathway using the MDA cell line (AID 743040; further: on the % scale 0 is the no-effect control and ±100 the full control effect; nearly all actives have a fitted effect of over 20% in size). In a few lines: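 Stable MMTV-luciferase reporter in MDA-kb2 cells; note the promoter carries GR as well as AR response elements. 16 h compound treatment, 37C, 0% CO2; ONE-Glo luminescence endpoint.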
Test [16] in a line: qHTS assay to identify small molecule antagonists of the androgen receptor (AR) signaling pathway using the MDA cell line - cell viability counter screen (AID 743041; further: nearly all actives have a fitted effect of over 45% in size; further: potency means the concentration at half of the fitted maximal effect). In a few lines: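 Using the breast carcinoma line MDA-kb2 AR-luc, test chemicals were co-incubated with R1881 for 16 h; CellTiter-Fluor reagent, added at 15.5 h, provided a fluorescence measure of live cells.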

Test [17] concerns the target Androgen receptor (Homo sapiens) (UniProt P10275). Put plainly: qHTS assay to identify small molecule antagonists of the androgen receptor (AR) signaling pathway using the MDA cell line (AID 743042; further: nearly all actives have a fitted effect of over 55% in size; further: potency means the concentration at half of the fitted maximal effect). The method in brief:
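Antagonist mode: compounds plus R1881 agonist added to MDA-kb2 AR-luc cells, incubated 16 h at 37C. Luciferase reporter luminescence quantified, with multiplexed CellTiter-Fluor readout for cell viability.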

Test [18] has as its target Glucocorticoid receptor (Homo sapiens) (UniProt P04150). Put plainly: qHTS assay to identify small molecule agonists of the glucocorticoid receptor (GR) signaling pathway (AID 720691; active means well fitted activation curve with a large enough effect in the signal ratio in the repeat runs, not every such curve was filed as active; the % refers to the signal ratio; further: on the % scale 0 is the no-effect control and ±100 the full control effect). The settings on record: GR-bla HeLa, beta-lactamase reporter ratio, 18 h; activation: at 62.4 µM (top of the series). The method in brief: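 Agonist-mode qHTS in HeLa cells stably expressing a glucocorticoid-response-element beta-lactamase reporter. Fluorescence intensity read with FRET substrate (2 h, room temperature) after 18 h compound treatment at 37 C.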

For test [19], the target named is Androgen receptor (Homo sapiens) (UniProt P10275). Put plainly: qHTS assay to identify small molecule agonists of the androgen receptor (AR) signaling pathway (AID 743036; active means well fitted activation curve with a large enough effect in the signal ratio in the repeat runs, with a control signal flat, not every such curve was filed as active; the % refers to the signal ratio; further: on the % scale 0 is the no-effect control and ±100 the full control effect). The method in brief: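 AR-UAS-bla HEK293 cells, plated 4 h before dosing, were treated with compound for 16 h at 37C. beta-Lactamase reporter read after 2 h with LiveBLAzer B/G FRET substrate at room temperature.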

The target in test [20] is Glucocorticoid receptor (Homo sapiens) (UniProt P04150). Put plainly: qHTS assay to identify small molecule antagonists of the glucocorticoid receptor (GR) signaling pathway (AID 720692; active means well fitted inhibition curve with a large enough effect in the signal ratio in the repeat runs, not every such curve was filed as active; the % refers to the signal ratio; further: potency means the concentration at half of the fitted maximal effect). The method in brief: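 Inhibition of dexamethasone-driven (5 nM final) beta-lactamase expression was measured in GRE-reporter HeLa cells over 18 h at 37C. Fluorescence was read after 2 h with the B/G FRET substrate at room temperature.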
Chain of Glucocorticoid receptor (Homo sapiens) (P04150 whole entry, looked up): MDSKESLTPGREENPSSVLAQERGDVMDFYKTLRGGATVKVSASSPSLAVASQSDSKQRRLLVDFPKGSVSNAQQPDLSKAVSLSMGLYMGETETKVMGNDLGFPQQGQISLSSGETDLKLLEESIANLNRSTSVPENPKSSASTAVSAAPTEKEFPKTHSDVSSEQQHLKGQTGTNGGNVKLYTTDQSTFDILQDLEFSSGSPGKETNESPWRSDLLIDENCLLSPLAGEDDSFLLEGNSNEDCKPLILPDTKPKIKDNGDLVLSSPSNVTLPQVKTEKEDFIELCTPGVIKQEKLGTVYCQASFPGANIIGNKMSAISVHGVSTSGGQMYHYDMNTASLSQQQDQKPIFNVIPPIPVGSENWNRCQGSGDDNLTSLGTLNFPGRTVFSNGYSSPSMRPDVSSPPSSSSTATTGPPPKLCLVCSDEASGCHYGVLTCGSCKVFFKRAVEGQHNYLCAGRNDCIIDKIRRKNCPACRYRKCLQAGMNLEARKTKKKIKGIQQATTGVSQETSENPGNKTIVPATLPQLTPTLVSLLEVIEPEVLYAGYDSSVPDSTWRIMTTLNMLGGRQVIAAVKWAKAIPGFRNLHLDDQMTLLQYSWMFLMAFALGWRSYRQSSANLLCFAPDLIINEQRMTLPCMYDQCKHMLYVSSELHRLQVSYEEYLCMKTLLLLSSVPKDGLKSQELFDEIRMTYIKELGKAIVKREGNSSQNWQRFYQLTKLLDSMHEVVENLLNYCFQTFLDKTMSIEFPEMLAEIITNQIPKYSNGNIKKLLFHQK

Chain of Androgen receptor (Homo sapiens) (P10275 whole entry, looked up): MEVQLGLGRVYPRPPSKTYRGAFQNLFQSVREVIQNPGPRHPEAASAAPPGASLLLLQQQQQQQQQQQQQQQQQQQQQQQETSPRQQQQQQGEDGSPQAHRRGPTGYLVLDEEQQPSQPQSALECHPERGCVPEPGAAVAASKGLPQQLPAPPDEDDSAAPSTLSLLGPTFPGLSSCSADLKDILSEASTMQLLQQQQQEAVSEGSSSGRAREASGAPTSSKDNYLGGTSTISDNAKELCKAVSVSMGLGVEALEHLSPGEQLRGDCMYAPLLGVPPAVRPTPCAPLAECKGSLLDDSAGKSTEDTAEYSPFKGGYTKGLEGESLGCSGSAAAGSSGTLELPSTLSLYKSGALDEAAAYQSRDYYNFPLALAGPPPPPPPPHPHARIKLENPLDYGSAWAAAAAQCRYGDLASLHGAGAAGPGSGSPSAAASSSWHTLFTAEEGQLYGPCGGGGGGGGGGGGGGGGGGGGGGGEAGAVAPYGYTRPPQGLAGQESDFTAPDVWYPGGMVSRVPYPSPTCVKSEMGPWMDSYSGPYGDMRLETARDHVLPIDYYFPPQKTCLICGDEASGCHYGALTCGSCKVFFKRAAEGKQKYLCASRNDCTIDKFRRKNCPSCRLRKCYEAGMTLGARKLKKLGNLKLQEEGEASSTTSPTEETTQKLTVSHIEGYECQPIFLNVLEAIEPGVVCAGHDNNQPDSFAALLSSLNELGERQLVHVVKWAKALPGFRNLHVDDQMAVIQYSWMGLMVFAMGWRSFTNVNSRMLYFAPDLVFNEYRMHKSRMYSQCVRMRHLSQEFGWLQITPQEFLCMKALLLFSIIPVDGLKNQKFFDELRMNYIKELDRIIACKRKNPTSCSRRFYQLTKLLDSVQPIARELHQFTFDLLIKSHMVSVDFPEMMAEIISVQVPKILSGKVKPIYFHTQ

As to `CCC[CH2][Sn]([CH2]CCC)([CH2]CCC)[O][Sn]([CH2]CCC)([CH2]CCC)[CH2]CCC`, the fluorescence, % of fluorescein in test [1] was 0.0128% [at 3.72 µM]. Further, the fluorescence, % of fluorescent control in test [2] is -0.0236% [at 3.72 µM]; in test [4] it was 0.113% [at 3.72 µM]; in test [6], -0.0005% [at 3.72 µM]; in test [8], 0.0007% [at 3.72 µM]. For the same compound, the results for the activity change in test [3] and in test [15] were 0.0175% [at 3.72 µM] and -9.89% [at 8.47 µM], respectively. For the same compound, the fluorescence, % of Rose Bengal in test [5] was 0.0071% [at 3.72 µM]. Besides, the fluorescence, % of fluorescein control in [7] was -0.0002% [at 3.72 µM]. Moreover, the Potency in test [9] is 1.35 µM (active); in [10] it was 0.336 µM (active); in test [11], 0.3 µM (active); in test [12], 0.267 µM (active); in test [13], 0.603 µM (active); in [14], 0.427 µM (active). Moreover, the Potency in test [16] is 1.5 µM (active); in test [17], 0.844 µM (active).
On to `C=CCOC(=O)c1ccccc1N`, for which the call in test [1], in test [3], in [4], in test [5], in test [19] and in [15] was inactive. Also, the Potency result in test [2], in test [6], in test [7], in test [8], in test [18] and in test [10] was “inactive” throughout. The Potency entry in [12], in test [13], in test [14], in [16] and in test [17] was “inactive” each time.
Take `CN(C)c1ccc(N)cc1`: the compound was classed as inactive in test [1], in [3], in [4], in test [5] and in test [19]. Further, the Potency result in test [2], in test [6], in test [7], in test [8], in test [9] and in test [17] was “inactive” throughout. The Potency in test [10] was 29.9 µM (active); in test [11], 21.2 µM (active); in [12], 26.6 µM (active); in test [13], 42.6 µM (active); in [14], 24 µM (active); in [16], 59.6 µM (active).
Take `Nc1ccccc1-c1ccccc1`: the result in test [1], in test [3], in test [4] and in test [5] was inactive. Besides, the Potency entry in test [2], in test [6], in test [7], in test [8], in test [18] and in [9] was “inactive” each time. For the same compound, the Potency entry in test [10], in test [12], in test [13] and in test [16] was “inactive” each time.
With `COP(=S)(OC)Oc1ccc([N+](=O)[O-])c(C)c1`, the outcome in test [1], in test [3], in [4] and in [5] was inactive. Moreover, the Potency result in [2], in [6], in test [7], in [8], in test [18] and in test [9] was “inactive” throughout. Also, the Potency entry in test [12], in [13] and in test [16] was “inactive” throughout.
As to `OCC(Br)CBr` (centres undefined), the result in test [1], in [3], in test [4] and in test [5] was inactive. Moreover, the Potency result in [2], in test [6], in test [7], in test [8], in test [18] and in [10] was “inactive” in each case. The Potency result in test [12] and in test [13] was “inactive” each time.
With `Cc1ccn2nc(S(=O)(=O)Nc3c(F)cccc3F)nc2n1`, the outcome in test [1], in test [3], in test [4] and in test [5] was inactive. Moreover, the Potency result in test [2], in [6], in test [7], in test [8], in test [9] and in [10] was “inactive” each time. Further, the Potency result in test [11], in test [12], in [13] and in [16] was “inactive” each time.
Take `N#Cc1c[nH]cc1-c1cccc2c1OC(F)(F)O2`: the result in test [1], in test [3], in test [4] and in test [5] was inactive. Moreover, the Potency entry in test [2], in [6], in test [7] and in test [8] was “inactive” each time. Further, the Potency in test [20] was 9.77 µM (active); in test [10], 13.7 µM (active); in [11], 8.63 µM (active); in [12] it was 13.7 µM (active).
For `CC(C)NCC(O)c1ccccc1Cl` (centres undefined), the call in [1], in test [3], in test [4], in [5], in [19] and in test [15] was inactive. Moreover, the Potency result in test [2], in [6], in test [7], in test [8], in test [9] and in test [10] was “inactive” throughout. Also, the Potency result in [11], in [12], in [13], in [14], in test [16] and in test [17] was “inactive” each time.
Regarding `c1ccc(Nc2ccc(Nc3ccccc3)cc2)cc1`, the compound was classed as inactive in [1], in [3], in test [4] and in test [5]. Moreover, the Potency result in test [2], in test [6], in [7], in test [8], in test [18] and in test [9] was “inactive” in each case. Moreover, the Potency result in [16] was “inactive”. The values for the Potency in [11] and in test [12] were 21.6 µM (active) and 24.2 µM (active), respectively.
As for `CC(O)C(=O)[O][Hg][c]1ccccc1` (centres undefined), the result in test [1], in test [3], in test [4] and in [5] was inactive. Also, the Potency entry in test [2], in [6], in test [7] and in [8] was “inactive” in each case. The Potency is 0.549 µM (active) in test [9]; 0.273 µM (active) in test [10]; 0.217 µM (active) in test [11]; 0.154 µM (active) in [12]; 2.45 µM (active) in [13]; 4.86 µM (active) in test [16].
Regarding `CCCCn1cc[n+](C)c1` (tested in a mixture with another compound), the compound was called inactive in [1], in test [3], in [4] and in test [5]. Moreover, the Potency entry in test [2], in test [6], in [7], in test [8], in test [9] and in test [10] was “inactive” in each case. Moreover, the Potency entry in [11], in test [12], in test [13] and in test [16] was “inactive” throughout.
On to `CC(C)C(Nc1ccc(C(F)(F)F)cc1Cl)C(=O)OC(C#N)c1cccc(Oc2ccccc2)c1` (centres undefined), for which the compound was called inactive in test [1], in [3], in [4] and in [5]. In addition, the Potency entry in test [2], in [6], in test [7], in [8], in test [9] and in test [10] was “inactive” each time. The Potency result in [11], in [12], in test [13] and in test [16] was “inactive” in each case.
With `Cc1cc(C2CC2)nc(Nc2ccccc2)n1`, the compound was classed as inactive in test [1], in test [3], in test [4] and in [5]. The Potency entry in test [2], in test [6], in test [7], in [8] and in test [9] was “inactive” throughout. The Potency in [10] is 24.3 µM (active); in [11], 30.6 µM (active); in test [12], 24.3 µM (active).
On to `CCCCCON=O`, for which the outcome in test [1], in [3], in [4] and in test [5] was inactive. Also, the Potency entry in test [2], in test [6], in test [7], in test [8], in test [9] and in test [10] was “inactive” throughout. In addition, the Potency entry in [11], in [12] and in [13] was “inactive” throughout.
